The panel holds about 79,000 compounds, 15% with a hit somewhere; the sample as a whole holds those more often. No stated cut-off is given here; in the data, active means growth inhibition above about 70%; inactive means the rest. Where a SMILES comes first, the peptide text is derived from it.
Experiments:
[1] = NCI Yeast Anticancer Drug Screen. Data for the rad50 strain (AID 155);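 further: 0% = growth of vehicle-only cultures of the same strain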; details: S. cerevisiae rad50 strain growth inhibition; at 50.0 µM; stronger effect = higher value
Outline: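 Relative growth inhibition (compound vs vehicle) was measured in yeast with a defined repair-gene alteration.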

[2] = NCI Yeast Anticancer Drug Screen. Data for the mec2-1 strain (AID 157); details: S. cerevisiae mec2-1 strain, at 50.0 µM, stronger effect = higher value
Outline: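 Readout is yeast growth inhibition, normalised to vehicle-treated controls, in the mec2-1 strain exposed to compound.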

[3] = NCI Yeast Anticancer Drug Screen. Data for the sgs1 mgt1 strain (AID 161);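 further: 0% = growth of cultures given vehicle only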; details: S. cerevisiae sgs1 mgt1 strain, at 50.0 µM, stronger effect = higher value
Outline: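 Yeast cells carrying a defined DNA-repair defect were exposed to test compounds. Growth inhibition was measured relative to vehicle-treated controls.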

[4] = NCI Yeast Anticancer Drug Screen. Data for the cln2 rad14 strain (AID 165);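 further: 0% = growth equal to vehicle treated cultures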; details: S. cerevisiae cln2 rad14 strain, at 50.0 µM, stronger effect = higher value
Outline: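 Relative to vehicle controls, growth inhibition of compound-treated cln2 rad14 yeast was recorded.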

[5] = NCI Yeast Anticancer Drug Screen. Data for the bub3 strain (AID 167); details: S. cerevisiae bub3 mutant strain, at 50.0 µM, stronger effect = higher value
Outline: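 Screening used yeast with an engineered genetic alteration affecting cell cycle control. Compound-exposed cultures were compared with vehicle cultures, and reduced growth was taken as inhibition.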

[6] = NCI Yeast Anticancer Drug Screen. Data for the mlh1 rad18 strain (AID 175); details: S. cerevisiae mlh1 rad18 strain growth inhibition; at 50.0 µM; stronger effect = higher value
Outline: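 Test agents were incubated with a yeast strain of defined genotype (DNA damage repair defect). Inhibition of growth was derived by comparison with vehicle-exposed cultures.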

Measured: growth inhibition

Cc1cc(Cl)cc(C(=O)O)c1O
inactive: [1] 5.7% | [2] -9.25% | [3] 0.1% | [4] -12.7% | [5] -8.05% | [6] -8%

CCc1ccccc1NC(=O)CCl
inactive: [1] 9.15% | [2] 0.3% | [3] -0.35% | [4] 17.6% | [5] -3.1% | [6] 2.75%

c1ccc(SC2CCSc3ccccc3C2Sc2ccccc2)cc1 (stereo not drawn)
inactive: [1] 3.2% | [2] -14.7% | [3] 3.2% | [4] 3.65% | [5] 0.5% | [6] 11.2%

NC(=O)CN(CC(N)=O)C(N)=O
inactive: [1] -14.6% | [2] -18% | [3] -20.2% | [4] 5.15% | [5] -10.3% | [6] -23.6%

O=C(NNC(=S)NCc1ccccc1)C12CC3CC(CC(C3)C1)C2
inactive: [1] -35.6% | [2] -10.3% | [3] -4.2% | [4] 2.55% | [5] 15.5% | [6] -5.9%

CCOc1ccc(NC(=O)C(=O)C(C(=O)c2ccc3ccccc3c2)C2OC(=O)c3ccccc32)cc1 (stereo not drawn)
inactive: [1] 13.1% | [2] 3.45% | [3] -2.4% | [4] -17.6% | [5] 7.85% | [6] 6.8%

CCOC(=O)CCC(NC(=O)c1ccc(Nc2cnc3ccc(C(F)(F)F)cc3n2)cc1)C(=O)OCC (stereo not drawn)
inactive: [1] 24.3% | [2] 6.45% | [3] 12.2% | [4] 14.1% | [5] 19.9% | [6] -23.8%

O=C1CC2CCCCC2=C1O (stereo not drawn)
inactive: [1] 18.4% | [2] -11.2% | [3] 14.1% | [4] 17.9% | [5] -3.1% | [6] 13.8%

COC(=O)CC[N+]1=CCC(c2ccccc2)(c2ccccc2)O1
inactive: [1] -9.55% | [2] -24.9% | [3] -20.8% | [4] 5.8% | [5] -15.9% | [6] -7.65%

O=C(O)CC1CCCCCC1
inactive: [1] 21.9% | [2] 8.25% | [3] 12.8% | [4] 12.9% | [5] 32.8% | [6] 12%

NC(=O)C1N=NSC1NC(=O)c1ccc([N+](=O)[O-])cc1 (stereo not drawn)
inactive: [1] 1.8% | [2] -5.6% | [3] -8.9% | [4] 6.65% | [5] -9.15% | [6] 5.45%

Cc1ccsc1/C=N/Nc1nc2ccccc2s1
inactive: [1] 1.7% | [2] -1.5% | [3] 13.7% | [4] 9.2% | [5] -2.15% | [6] 11.3%

C/C=C/C(O)CCCC (stereo not drawn)
inactive: [1] -13.2% | [2] -7.15% | [3] 4.15% | [4] 2.75% | [5] -28.2% | [6] -7.2%

O=C(CCCn1ccnc1[N+](=O)[O-])NCCn1ccnc1[N+](=O)[O-]
inactive: [1] 5.95% | [2] 9.35% | [3] -9.9% | [4] 17.4% | [5] -11.8% | [6] -12.3%

Cc1nc2nc(N)nnc2c(=O)[nH]1
inactive: [1] -7.25% | [2] 3.2% | [3] -18.8% | [4] -13.8% | [5] -1.75% | [6] -0.1%

CCCC/C=C(\C)C(C)(C#N)C(=O)OCC (stereo not drawn)
inactive: [1] -35.4% | [2] -0.4% | [3] -4.5% | [4] -14% | [5] -17.9% | [6] -3.15%

CCOC(=O)NC1CCc2ccccc2C1 (stereo not drawn)
inactive: [1] 5.95% | [2] 0.3% | [3] 4% | [4] -13.9% | [5] -3% | [6] 2.6%

Cc1cc2c(cc1C)NC(=O)CC(=O)N2
inactive: [1] -3.45% | [2] -28.8% | [3] -8.45% | [4] 1.95% | [5] -18.7% | [6] 14.4%

CCC(C)C(C)(O)CC (stereo not drawn)
inactive: [1] -2.6% | [2] -28.9% | [3] -21.8% | [4] 4.1% | [5] -8.8% | [6] -4.8%

CNC(=O)OCc1c(COC(=O)NC)c(-c2ccc(S(C)(=O)=O)cc2)n(C)c1C
inactive: [1] 49% | [2] -3.3% | [3] -16.2% | [4] 5.25% | [5] -10.1% | [6] -42%

COc1ccc(/C=N/N2CN(C(C)C(=O)O)B(N(CCO)CCO)N=C2N)cc1OC (stereo not drawn)
inactive: [1] 15.2% | [2] 5.3% | [3] 7.55% | [4] 20.9% | [5] 7.65% | [6] 20.9%

NC(Cc1cnc[nH]1)C(=O)NC(Cc1ccc(O)cc1)C(=O)O (stereo not drawn) (H-His-Tyr-OH; configuration not given here)
inactive: [1] 7.6% | [2] -23% | [3] 7.2% | [4] 16.6% | [5] 9.85% | [6] 22%

NC(=O)C(=CN1C(=O)/C(=C/c2ccccc2O)SC1=S)C(N)=O
inactive: [1] -21.6% | [2] 2.9% | [3] 10.9% | [4] 28.4% | [5] -4.85% | [6] -24.1%

COC(=O)C(Cc1nc2ccccc2[nH]c1=O)C(=O)C(=O)Nc1ccc([N+](=O)[O-])cc1[N+](=O)[O-] (stereo not drawn)
inactive: [1] 7.25% | [2] 22.7% | [3] 4.45% | [4] 0.2% | [5] 18.1% | [6] 13.1%

N#Cc1ccc(OCCCOc2ccc(C#N)cc2)cc1
inactive: [1] 8.15% | [2] 12.2% | [3] 9.65% | [4] 5.3% | [5] 46.2% | [6] -4.15%

O=C(NC(=O)C(F)(F)C(F)(F)F)Nc1cc(F)ccc1F
inactive: [1] 5.15% | [2] -2.05% | [3] 1.45% | [4] -38.8% | [5] -6.55% | [6] -29%

CC1CC=C2CCCCC2(C)C1C (stereo not drawn)
inactive: [1] 8.7% | [2] 13.7% | [3] 16.2% | [4] -30.9% | [5] -40.6% | [6] 3.7%

C=CCOC(=O)C(C)OC(=O)/C(Cl)=C/C(=O)O (stereo not drawn)
inactive: [1] -2.45% | [2] 7.25% | [3] 16.4% | [4] -29.4% | [5] 10.5% | [6] 6.15%

CC(=O)C1C(=O)NC(=O)C1=O (stereo not drawn)
inactive: [1] -2.9% | [2] -23.5% | [3] -14.2% | [4] 0.2% | [5] -18.9% | [6] -18.9%

C=CCNC(=O)ON1C(=O)CCC1=O
inactive: [1] -19.8% | [2] 3.05% | [3] -35.6% | [4] -8.65% | [5] -22.9% | [6] -39.5%

Clc1ccc(N=Nc2ccccn2)cc1
inactive: [1] 18.1% | [2] 2% | [3] -11.1% | [4] -65% | [5] -7.6% | [6] -12.2%

CO[C@H]1C[C@H]2[C@@H]3CCC4=CC(=O)C=C[C@]4(C)[C@@]3(F)[C@@H](O)C[C@]2(C)[C@@]1(O)C(=O)COC(C)=O
inactive: [1] 6.55% | [2] -0.35% | [3] 22.8% | [4] 33.2% | [5] 1.05% | [6] -6.55%

OCC1OC(n2cnc3c(Cl)nc(Nc4ccc(Cl)c(Cl)c4)nc32)CC1O (stereo not drawn)
inactive: [1] 7.45% | [2] -0.2% | [3] -12.9% | [4] -0.4% | [5] -16.9% | [6] 66%

C/C(=N\NC(=S)N1CCC(C)CC1)c1nccnc1C
inactive: [1] 6.1% | [2] 7.85% | [3] 11.4% | [4] 28.1% | [5] 8.95% | [6] 17.7%

Nc1ccc(S(=O)(=O)c2ccc(Nc3ccnc4cc(Cl)ccc34)cc2)cc1
inactive: [1] 23.1% | [2] 13.6% | [3] 5.05% | [4] 7.55% | [5] 1.6% | [6] 12.8%

O=C1CCCS(=O)(=O)CCC1
inactive: [1] 7.4% | [2] 11.5% | [3] -8.2% | [4] -3.5% | [5] 0.9% | [6] 54.1%

CN(c1c(Cl)cccc1Cl)S(=O)(=O)c1ccccc1[N+](=O)[O-]
inactive: [1] -38.5% | [2] -49.5% | [3] -15.5% | [4] 20% | [5] -1.1% | [6] -4.5%

CCCCCCCCCCCSc1ccc2ccccc2c1
inactive: [1] 5.75% | [2] 14.7% | [3] 6.75% | [4] -20.5% | [5] -18.6% | [6] 5.3%

From PubChem BioAssay (NCI)
